Laboratory results: PubChem BioAssay (NCI)
Compounds without any hit were thinned out: in the full panel of roughly 83,000, 20% have a hit.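 Each cell line was grown in a 96-well plate and treated with one concentration of compound for 48 hours. Values below 10 were considered active.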 Unmarked numbers belong to inactive results. Active and inactive are the calls of the source.

test system: SK-MEL-28 melanoma; test: NCI-60 one-dose screen, 48 h (100 = growth as untreated, 0 = no growth, -100 = all killed); conditions: 10 µM unless noted
Description: Growth inhibition of the SK-MEL-28 human tumor cell line is measured as a screen for anti-cancer activity. Cells are grown in 96 well plates and exposed to the test compound for 48 hours. Compounds are tested at a single concentration, which is 10^-5 M for most compounds. The reported endpoint is percent growth (GI% or GIPRCNT), where numbers from 0 - 100% represent growth inhibition, and numbers from -100% - 0 represent cell death. For example, a value of 40 represents 60% growth inhibition. A value of 0 means no net growth occurred over the course of the experiment. A value of -40 indicates 40% of cells at the beginning of the experiment died by the end of the experiment. A value of -100 means all cells are dead at the end of the experiment.
NCI-60 Human Tumor Cell Lines Screen was performed using the standard one-dose NCI protocol, which is described in more detail at https://dtp.cancer.gov/discovery_development/nci-60/default.htm.
Compounds with GIPRCNT values below 10 were considered active. Activity score was based on GIPRCNT using the following formula: […]
Score is 0 for GIPRCNT values of 100 or above, 50 for GIPRCNT values of 0, and 100 for GIPRCNT values of -100.

SMILES | growth
CN1CCN(c2ccc3nc(-c4[nH]ncc4Nc4ncnc5c4OCCCN5)[nH]c3c2)CC1 | -73.1% (active)
O=C(/C=C/c1ccc2ccccc2c1)Nc1ncc(Cc2ccccc2)s1 | 85%
N#Cc1cnc2cc(OC[C@@H](O)CO)c(NC(=O)C3CCCC3)cc2c1Nc1ccc(OCc2cccc(F)c2)c(Cl)c1 | -85.2% (active)
Cc1c(C)c2c(c(C)c1NC(=O)CCCCCCC(=O)O)CCC(C)(CCCC(C)CCCC(C)CCCC(C)C)O2 (stereo not given) | 96.1%
O=C1c2ccccc2NC(c2cn(-c3ccccc3)nc2-c2cccnc2)N1Cc1ccccc1 (stereo not given) | 108%
Cc1cc(N2CCN(C)CC2)nc(N(CCNc2ccnc3cc(Cl)ccc23)Cc2ccco2)n1 | -72.3% (active)
COC(=O)[C@]12CC[C@@H](C)[C@H](C)[C@@H]1C1=CC[C@@H]3[C@@]4(C)C[C@@H](OC(C)=O)[C@H](OC(C)=O)[C@@](C)(COC(C)=O)[C@@H]4[C@H](O)C[C@@]3(C)[C@]1(C)CC2 | 38.6%
CC(C)c1cc(C(=O)O)c(O)c(C(C)C)c1.CC(C)c1cc(C(=O)O)c(O)c(C(C)C)c1.[Mn] | 113%
O=C(O)c1cccc2c1Cc1cc([N+](=O)[O-])ccc1-2 | 108%
C=C(C)[C@@H]1CC[C@]2(C(=O)O)CC[C@]3(C)[C@H](CC[C@@H]4[C@@]5(C)C/C(=C/c6ccc(OC)cc6)C(=O)C(C)(C)[C@@H]5CC[C@]43C)[C@@H]12 | 41.3%
C=C(C)[C@@H]1CC[C@]2(C)[C@H](CC[C@@H]3[C@H]4[C@H]5OC[C@@]4(CCC5(C)C)CC[C@]32C)[C@@]1(C)CCCN | 34.7%
COc1ccc(-c2cc(-c3cccs3)n(N=O)c(=O)c2C#N)cc1 | 124%
O=C1/C(=C\c2ccc(Br)o2)SC(=S)N1CCc1ccc(O)cc1 | 55.3%
CCOc1ccc(NC(=O)c2ccoc2COc2ccccc2)cc1 | 101%
Fc1ccc(Nc2nc(Nc3ccc(-c4nc5ccccc5[nH]4)cc3)nc(N3CCCC3)n2)cc1 | 47.7%
CC1(C)C(=O)/C(=C\c2cccnc2)C[C@]2(C)[C@H]3CC[C@@H]4[C@@H](C(=O)/C=C/c5ccncc5)CC[C@@]4(C)[C@]3(C)CC[C@@H]12 | 26.7%
CC(=O)O[C@H]1CC[C@]2(C)[C@H]3CC=C4[C@@H]5[C@H](C)[C@@H](C)CC[C@]5(C(=O)NCCNCCNCCN)CC[C@@]4(C)[C@]3(C)CC[C@H]2C1(C)C | 90.1%
Fc1ccc2nc(-c3cc(-c4ccc5c(c4)OCO5)n[nH]3)[nH]c2c1 | 75.3%
C[C@H]1OC(=O)/C=C/[C@@H](O)[C@@H](O)CCCCCCCC[C@@H]1O | 108%
Nc1ccc(Br)cn1 | 107%

SMILES | growth
Oc1cccc2ccc(N/N=C/c3cc(CN4CCCCC4)c(O)c4ncccc34)nc12 | 23%
COc1cc(-c2cc(-c3nc4ccccc4[nH]3)[nH]n2)cc(OC)c1OC | 61.8%
C=C(C)[C@@H]1CC[C@]2(/C=N/Nc3ccncc3)CC[C@]3(C)[C@H](CC[C@@H]4[C@@]5(C)CCCNC(C)(C)[C@@H]5CC[C@]43C)[C@@H]12 | 95.4%
O=C1C=C(C(O)c2ccc(O)cc2)C(=O)c2ccccc21 (stereo not given) | 120%
Nc1ccc(Cl)cn1 | 110%
Cn1cnc2c1c(=O)n(CCC(=O)Nc1ccc(F)cc1)c(=O)n2C | 110%
COc1cc(-c2cc3ncccc3c3nc(OCCN(C)C)c4cccnc4c23)cc(OC)c1OC | 31.6%
CC(C)=CCC/C(C)=C/CC/C(C)=C/CC/C(C)=C/CSC[C@H](NC(=O)CCCCCN1CCN(C)CC1)C(=O)NC1CCCCC1 | 5.53% (active)
CC1(C)[C@@H](O)CC[C@]2(C)[C@H]3CC[C@@H]4[C@H]5[C@H](C(=O)/C=C/c6ccc(C(F)(F)F)cc6)CC[C@]5(CO)CC[C@@]4(C)[C@]3(C)CC[C@@H]12 | 54.6%
CN1CCN(CCOc2ccc(-c3cnc4c(-c5cccc(F)c5)cnn4c3)cc2)CC1 | 92.1%
COc1cc2c(cc1-c1c(C)noc1C)ncc1nc(C3CCCCC3)n([C@@H](C)COC(F)F)c12 | 45.8%
N#Cc1cnc2cc(OC[C@@H](O)CO)c(NC(=O)CC3CSSC3)cc2c1Nc1ccc(OCc2cccc(F)c2)c(Cl)c1 | -71.9% (active)
CCSc1sc(-c2ccc(C)cc2)nc1[P+](c1ccccc1)(c1ccccc1)c1ccccc1 | 15.2%
COc1ccc(/C=C(\C#N)c2cc3ccccc3n2S(C)(=O)=O)cc1 | 82.5%
COCCNC1=C(Cl)C(=O)c2ccccc2C1=O | 109%
Cc1ccc2c(c1)c1nc3cc(C)c(C)cc3nc1n2CCN(C)C | 17.2%
CC1(C)NCCC[C@]2(C)[C@H]3CC[C@@H]4[C@H]5[C@H](C(=O)/C=C/c6ccccn6)CC[C@]5(CO)CC[C@@]4(C)[C@]3(C)CC[C@@H]12 | 88.3%
C/C(=N/NC(N)=S)C(=O)O | 103%
N#C/C(=C\c1ccc(-c2ccc(Cl)cc2)o1)c1nc(-c2ccco2)cs1 | 97.5%
COc1cc(-c2cc3ncccc3c3nc(N)c4cccnc4c23)cc(OC)c1OC | 62.7%
